# Data as given in PubChem BioAssay (NCI).
# “And” between values parts separate entries of the source, which are not always exact repeats. Equal values may be shown once. Compounds without any hit were thinned out: in the full panel of roughly 83,000, 20% have a hit.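 Testing used 96-well plates and a 48-hour single-concentration exposure. Example: -40 means 40% of the starting cells died.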 The source made the active and inactive calls. Rule for the calls: active = growth percent below 10; inactive = the rest.
# Test system: OVCAR-4 ovarian
# Assay: NCI-60 one-dose screen, 48 h (100 = growth as untreated, 0 = no growth, -100 = all killed)
# Conditions: 10 µM unless noted
row,SMILES,growth
1,CN(C)C(=O)c1cc2cnc(Nc3ccc(-c4csc5c(=S)cc(N6CCOCC6)oc45)cc3)nc2n1C1CCCC1,18.5% (inactive)
2,CN1CCN(c2ccc(/C=C/C(=O)c3ccc(O)cc3)cc2)CC1,89.5% (inactive)
3,CCCCC(NC(=O)CN1C(=O)/C(=C/C(C)=C/c2ccccc2)SC1=S)C(=O)O (stereo not given),101% (inactive)
4,CC1(Cc2ccccc2)CC2=C(C(=O)O1)C(c1ccccc1)NC(=O)N2 (stereo not given),108% (inactive)
5,COc1ccc(-c2nc(Cl)c3c(C)nn(-c4ccc(F)cc4)c3n2)cc1,107% (inactive)
6,CCCCn1c(C(=O)c2c[nH]c3ccccc23)n[nH]c1=S,92.4% (inactive)
7,COc1ccc(/C=C2\COc3ccc(O)c(O)c3C2=O)c(OC)c1OC,27.8% (inactive)
8,C=C(CN1CC=CCC1)[C@@H]1CC[C@]2(COC(C)=O)CC[C@]3(C)[C@H](CC[C@@H]4[C@@]5(C)CC[C@H](O)C(C)(C)[C@@H]5CC[C@]43C)[C@@H]12,92.2% (inactive)
9,O=[N+]([O-])c1ccc(S(=O)Cc2ccccc2)c([N+](=O)[O-])c1 (stereo not given),59.7% (inactive) and 1.6% (active)
10,O=C(Cn1cc(CN2CCN(c3ccnc4cc(Cl)ccc34)CC2)nn1)Nc1cccc([N+](=O)[O-])c1,92.4% (inactive)
11,Nc1n[nH]c2cccc(C#Cc3cccc(NC(=O)c4ccc(N5CCOCC5)c(C(F)(F)F)c4)c3)c12,25.6% (inactive)
12,COC1=CC(=O)C(OC)=C(O)C1=O,90.8% (inactive)
13,CONC1=Nc2cc(NC(N)=NCc3ccccc3)c(N(C)C3CCCCC3)cc2OC1,73.8% (inactive)
14,Cc1ccc(NC(=O)c2ccc(CN3CCN(C)CC3)cc2)cc1Nc1nccc(-c2cccnc2)n1,100% (inactive) and 93.1% (inactive)
15,Fc1ccc(NC(c2ccc(F)cc2)C2CCN(CCCCc3ccccc3)CC2)cc1 (stereo not given),50.6% (inactive)
16,COc1ccc2c(O)c(/C=C3\N=Nc4nc(C)ccc43)oc2c1CC1CCNCC1,74.2% (inactive)
17,COc1ccc(C(=O)N/N=C/c2ccc(O)cc2O)cc1Nc1ccnc(C(F)(F)F)c1,31.7% (inactive)
18,COc1ccc(-c2cc(-c3cc(OC)c(OC)c(OC)c3)c(C#N)c(=O)n2CCCCC(=O)O)cc1,91.5% (inactive)

row,SMILES,growth
1,COc1cc(-c2[nH]ncc2Nc2ccc(Cl)cc2)cc(OC)c1OC,71.6% (inactive)
2,Nc1ccc(S(=O)(=O)c2ccc(N)cc2)cc1,111% (inactive) and 117% (inactive)
3,C/C(=C(\c1ccc(OCCN2CCOCC2)cc1)c1ccc(OC(=O)C2CCCCC2)cc1)c1ccc(Cl)cc1,111% (inactive)
4,CCN(CC)CCOc1ccc(/C(=C(\Cl)c2ccccc2)c2ccccc2)cc1,55.5% (inactive) and 47.4% (inactive)
5,CSc1nnc(-c2cc3c([nH]c4ccccc43)c(-c3cccc(O)c3)n2)n1-c1ccc(C)cc1,54.1% (inactive)
6,COc1ccc(/C(C)=C(\c2ccc(OCCN3CCCCCC3)cc2)c2ccc(OC(=O)C3CCCCC3)cc2)cc1,-28.4% (active)
7,N=C1/C(=C2\NC3C=CC=CC3S2)C(c2ccc(Cl)cc2)C2C(=O)N(c3ccccc3)C(=S)N12 (stereo not given),101% (inactive)
8,Nc1nc(Nc2cccnc2)sc1C(=O)c1ccccc1F,80.7% (inactive)
9,COCCOc1cc2ncnc(N3CCN(S(=O)(=O)c4ccccc4Cl)CC3)c2cc1OCCOC,102% (inactive)
10,O=C1/C(=C/c2ccc(F)c(F)c2)CN(C(=O)C(Cl)Cl)C/C1=C\c1ccc(F)c(F)c1,-67.1% (active)
11,O=C([C@H]1C[C@H]1c1ccc(S(F)(F)(F)(F)F)cc1)N1CCN(c2cc(Cl)ccc2C(F)(F)F)CC1,90.7% (inactive)
12,O=C(NNc1ccccc1)c1ncc[nH]1,48.4% (inactive)
13,COc1cccc(C2C(C#N)=C(N)Oc3cc(OCCCCCC[P+](c4ccccc4)(c4ccccc4)c4ccccc4)ccc32)c1 (stereo not given),2.58% (active)
14,CCOC(=O)N(O)c1ccc(/C=C/c2ccccc2)cc1,55.8% (inactive) and 43.5% (inactive)
15,CN(C)CCN1C(=O)c2c(c3c4ccccc4n4c3c3c2c2ccccc2n3C2CC(O)C(O)C4(C)O2)C1=O (stereo not given),29.3% (inactive)
16,O=C(CCCOc1ccc(Br)cc1)Nc1ncc(Cc2ccc(F)cc2)s1,68.7% (inactive)
17,COc1cc(NC2CCCCC2O)c2nc(-c3ccc(Cl)cc3)ccc2c1 (stereo not given),75.6% (inactive) and 76.7% (inactive)
